Compound activity: PubChem BioAssay, National Center for Advancing Translational Sciences (NCATS)
Sampled rows, rich in hits. Any-hit rate of the full collection: about 19%.
TGFb inhibitor – qHTS for Inhibitors of TGF-b; HepG2 CAGA-GFP TGF-b/SMAD3 reporter, GFP fluorescence, 18 h; TGF-beta stimulated, 500 pg/mL final; Potency, µM (doses to about 46.1 µM), inactives show at the highest dose activity, negative = inhibition, usual class: inhibitors; 410,000 tested, 1.2% active; AID 588855, 2011; note: potency is the fitted concentration of half-maximal effect; % is set by controls: 0 for no effect and ±100 for the full control effect; nearly all actives have a fitted effect of over 65% in size
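GFP signal (ex488/em500-530) from TGF-beta-stimulated HEPG2 CAGA-GFP cells, 500 pg/mL final, 18 h at 37 degrees C in DMEM plus 1% FBS, normalized to unstimulated and DMSO-stimulated controls.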
IL-1B inflam inh – qHTS for Inhibitors of Inflammasome Signaling: IL-1-beta AlphaLISA Primary Screen | THP-1 LPS/ATP IL-1B secretion, AlphaLISA, 16 h; hits give low values | activity change, % at 57.5 µM | AID 743279, 2014 | 360,000 tested, 4.7% active; in the data active = activity change below about -50%; inconclusive = mostly about -30% to -49%; note: % is set by controls: 0 for no effect and ±100 for the full control effect
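Secreted IL-1B measured by AlphaLISA bead assay after 16 h compound exposure of THP-1 cells; compounds (final up to 57.5 uM) added 1 h before LPS (250 ng/mL) and ATP (1.25 mM) stimulation; lower signal means less secretion.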
DT40 TDP1 no CPT – qHTS for Inhibitors of human tyrosyl-DNA phosphodiesterase 1 (TDP1): qHTS in cells in absence of CPT. 420,000 tested, 15% active. AID 686978, 2013. Potency, µM (doses to about 46.2 µM), for inactives: top-dose activity change, negative = growth inhibition, actives largely listed as inhibitors. DT40 Tdp1-/- hTDP1 cells, no CPT, ATP luminescence, 48 h; note: potency is the fitted concentration of half-maximal effect; % is set by controls: 0 for no effect and ±100 for the full control effect; nearly all actives have a fitted effect of over 55% in size
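Compound effects on proliferation are scored in DT40 Tdp1-/-;hTDP1 cells in the absence of CPT. ATP levels (CellTiter-Glo luminescence) are recorded after a ≥48 hr, 37 °C incubation.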
HepG2 tox – qHTS for Inhibitors of TGF-b: Cytotox Counterscreen | HepG2 CAGA-GFP viability, ATP luminescence, 18 h | Potency, µM (titrated, usually from 46.1 µM), for inactives: top-dose activity change, negative = cytotoxicity, most hits filed as cytotoxic | 410,000 tested, 0.76% active | AID 588856, 2011; note: potency is the fitted concentration of half-maximal effect
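HepG2 CAGA-GFP cells (1000/well, DMEM with 1% FBS) received compound, then TGF-beta at 500 pg/mL final, and were incubated 18 hours at 37 degrees C. Viability was read by CellTiter-Glo luminescence. Media-only wells were set as complete cell-killing and DMSO as no toxicity.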
ASM inhibitor – Inhibitors of Secretory Acid Sphingomyelinase (S-ASM): qHTS | Sphingomyelin phosphodiesterase (Homo sapiens), P17405 | placental ASM, HMU-PC fluorogenic substrate, 60 min | Potency, µM (highest dose often 57.5 µM), without a hit: at the top dose activity change, negative = inhibition, hits mostly inhibitors | 340,000 tested, 0.006% active; note: potency is the fitted concentration of half-maximal effect
Target sequence (P17405 47-631 limits assumed): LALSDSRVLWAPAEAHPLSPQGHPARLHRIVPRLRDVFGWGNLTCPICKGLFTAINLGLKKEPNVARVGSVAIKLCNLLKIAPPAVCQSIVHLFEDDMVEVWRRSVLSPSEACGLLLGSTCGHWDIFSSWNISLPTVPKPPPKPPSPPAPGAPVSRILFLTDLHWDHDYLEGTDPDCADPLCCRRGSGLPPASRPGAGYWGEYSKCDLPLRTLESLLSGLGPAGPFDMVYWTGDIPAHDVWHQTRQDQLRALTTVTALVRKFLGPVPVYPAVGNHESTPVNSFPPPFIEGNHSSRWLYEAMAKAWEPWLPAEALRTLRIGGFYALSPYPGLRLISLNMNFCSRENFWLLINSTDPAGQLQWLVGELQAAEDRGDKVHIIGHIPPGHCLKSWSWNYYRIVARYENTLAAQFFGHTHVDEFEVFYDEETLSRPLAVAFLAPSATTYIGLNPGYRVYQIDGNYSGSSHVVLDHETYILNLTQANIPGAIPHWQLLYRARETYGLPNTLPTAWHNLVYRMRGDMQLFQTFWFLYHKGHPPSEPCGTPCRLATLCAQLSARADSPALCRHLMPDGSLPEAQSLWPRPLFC
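Fluorogenic HMU-PC substrate (9 uM final) is turned over by placental ASM in 60 min at 37 C after a 10 min compound preincubation. Reaction ended by alkaline stop (pH 10), with fluorescence read at 386/447 nm.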
DT40 TDP1 CPT – qHTS for Inhibitors of human tyrosyl-DNA phosphodiesterase 1 (TDP1): qHTS in cells in presence of CPT; chicken DT40 Tdp1-/-;hTDP1 cells + 20 nM CPT, ATP luminescence, 48 h; Potency, µM (doses to about 46.2 µM), without a hit: at the highest dose activity change, negative = growth inhibition, hits mostly inhibitors; 420,000 tested, 12% active; note: potency is the fitted concentration of half-maximal effect; % is set by controls: 0 for no effect and ±100 for the full control effect; nearly all actives have a fitted effect of over 55% in size
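Chicken DT40 Tdp1-/- cells complemented with human TDP1, 400 cells/well, exposed to compounds plus 20 nM camptothecin for at least 48 h at 37 C; viability read as ATP content by CellTiter-Glo luminescence.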
* hit, by the source's call. Unless noted, calls come from the whole dose curve; as a rule, active = well fitted curve in the direction sought with a large enough effect; inconclusive = small, poorly fitted or top-dose-only effect, or another doubt; inactive = no such curve, though single readings can be large; an effect the other way counts as inactive or inconclusive.

How did Cc1ccc(S(=O)(=O)CCC(=O)c2ccc(F)cc2)cc1 do in these assays?
TGFb inhibitor: inconclusive; IL-1B inflam inh: -61*; DT40 TDP1 no CPT: 2.6µM*; HepG2 tox: -98%; ASM inhibitor: 5%; DT40 TDP1 CPT: 4.1µM*

What do the screens show for `Cc1cccc(S(=O)(=O)N(C)C[C@H]2OCc3cnnn3CCCC(=O)N([C@H](C)CO)C[C@@H]2C)c1`?
TGFb inhibitor: inconclusive; IL-1B inflam inh: -16; DT40 TDP1 no CPT: inconclusive; HepG2 tox: -52%; DT40 TDP1 CPT: 12%

What do the screens show for `O=C(Cc1ccc(Cl)cc1)NCC(=O)N1CCCCCC1`?
TGFb inhibitor: -16%; IL-1B inflam inh: -5; DT40 TDP1 no CPT: -1%; HepG2 tox: -6%; ASM inhibitor: -1%; DT40 TDP1 CPT: -11%

Results for COc1cc(C(=O)NC2CCN(C)CC2)ccc1Nc1ncc2c(n1)N(C1CCCCC1)CCC(=O)N2C ?
TGFb inhibitor: inconclusive; IL-1B inflam inh: 4; DT40 TDP1 no CPT: 0.58µM*; HepG2 tox: 13µM*; ASM inhibitor: 0%; DT40 TDP1 CPT: 0.92µM*

What do the screens show for `O=[N+]([O-])c1ccc(OCCO)c(P(=O)(c2ccccc2)c2ccccc2)c1`?
TGFb inhibitor: 0%; IL-1B inflam inh: -15; DT40 TDP1 no CPT: -20%; HepG2 tox: -48%; ASM inhibitor: -1%; DT40 TDP1 CPT: 15%

What do the screens show for `COCCN(C(=O)CCl)C(C(=O)NC1CCCCC1)c1ccccc1C` (configuration not stated)?
TGFb inhibitor: inconclusive; IL-1B inflam inh: -101*; DT40 TDP1 no CPT: 2.1µM*; HepG2 tox: -76%; ASM inhibitor: 2%; DT40 TDP1 CPT: 2.9µM*

What do the screens show for `Cc1ccc(C(=O)N2CCCCC2CCN2CCCCC2)cc1` (configuration not stated)?
TGFb inhibitor: 0%; DT40 TDP1 no CPT: -3%; HepG2 tox: 0%; DT40 TDP1 CPT: 5%

Results for Cc1ccc(-c2csc(Nc3ccccn3)n2)cc1 ?
TGFb inhibitor: -16%; IL-1B inflam inh: -77*; DT40 TDP1 no CPT: inconclusive; HepG2 tox: -4%; ASM inhibitor: -2%; DT40 TDP1 CPT: inconclusive

How did O=S(=O)(c1cccc(Cl)c1)N1CCC(c2nc3ccccc3[nH]2)CC1 do in these assays?
TGFb inhibitor: -14%; IL-1B inflam inh: -13; DT40 TDP1 no CPT: 18µM*; HepG2 tox: -19%; ASM inhibitor: -2%; DT40 TDP1 CPT: 21µM*

What do the screens show for `CCOC(=O)[C@]12CCCC=C1N(Cc1ccco1)C(=O)[C@H](CC(=O)NCc1ccc(OC)c(OC)c1)C2`?
IL-1B inflam inh: 15; DT40 TDP1 no CPT: inconclusive; DT40 TDP1 CPT: inconclusive

How did Cc1[nH]c2ccccc2c1C1(O)C(=O)N(Cc2ccccc2)c2ccc(Cl)cc21 (configuration not stated) do in these assays?
TGFb inhibitor: inconclusive; DT40 TDP1 no CPT: 5.2µM*; HepG2 tox: 16µM*; DT40 TDP1 CPT: 6.5µM*

How did N#CC(c1ccc(F)cc1)c1ccc(C(=O)c2ccccc2)cc1 (configuration not stated) do in these assays?
TGFb inhibitor: inconclusive; IL-1B inflam inh: -10; DT40 TDP1 no CPT: inconclusive; HepG2 tox: -5%; ASM inhibitor: -3%; DT40 TDP1 CPT: inconclusive

How did Cc1ccc2nc(-c3ccc(NC(=O)c4ccc(S(C)(=O)=O)cc4)cc3)sc2c1 do in these assays?
TGFb inhibitor: 3%; DT40 TDP1 no CPT: inconclusive; HepG2 tox: 3%; DT40 TDP1 CPT: 21µM*

What do the screens show for `O=C(NC(NCc1cccnc1)C(Cl)(Cl)Cl)c1cccc2ccccc12` (configuration not stated)?
TGFb inhibitor: inconclusive; IL-1B inflam inh: 16; DT40 TDP1 no CPT: 15µM*; HepG2 tox: -2%; ASM inhibitor: 1%; DT40 TDP1 CPT: inconclusive

Results for COc1cccc(C#Cc2cnc3c(c2)C(=O)N([C@@H](C)CO)C[C@H](C)[C@H](CN(C)C(=O)C2CCC2)O3)c1 ?
TGFb inhibitor: -12%; IL-1B inflam inh: -24; DT40 TDP1 no CPT: 13µM*; HepG2 tox: -84%; DT40 TDP1 CPT: inconclusive

Results for Cc1c(N=c2scc(-c3ccccc3)n2CCO)c(=O)n(-c2ccccc2)n1C ?
TGFb inhibitor: 4%; IL-1B inflam inh: 9; DT40 TDP1 no CPT: inconclusive; HepG2 tox: 5%; ASM inhibitor: -1%; DT40 TDP1 CPT: -8%

What do the screens show for `COc1ccc(N2CCN(C(=O)CSc3c4c(nc5ccc(Cl)cc35)CCCC4)CC2)cc1`?
TGFb inhibitor: inconclusive; DT40 TDP1 no CPT: 15µM*; HepG2 tox: -34%; DT40 TDP1 CPT: 21µM*

What do the screens show for `CCN(C(=O)c1cn(CC)c(=O)c2cc(OC)c(OC)cc12)c1ccc(C)c(C)c1`?
TGFb inhibitor: -8%; DT40 TDP1 no CPT: inconclusive; HepG2 tox: -17%; DT40 TDP1 CPT: 23µM*

Results for O=C(/C=C\Nc1ccc(S(=O)(=O)Nc2ncccn2)cc1)c1ccccc1 ?
TGFb inhibitor: -26%; IL-1B inflam inh: 12; DT40 TDP1 no CPT: 6%; HepG2 tox: -20%; ASM inhibitor: 166%; DT40 TDP1 CPT: 5%

What do the screens show for `CCOC(=O)c1ccccc1NC(=O)COC(=O)C1CC(=O)N(CCc2ccccc2)C1` (configuration not stated)?
TGFb inhibitor: -1%; IL-1B inflam inh: 7; DT40 TDP1 no CPT: inconclusive; HepG2 tox: -10%; ASM inhibitor: 0%; DT40 TDP1 CPT: -23%

How did COc1cccc(C(=O)NC(=O)Nc2cc(C)on2)c1 do in these assays?
TGFb inhibitor: -2%; IL-1B inflam inh: -14; DT40 TDP1 no CPT: -4%; HepG2 tox: -1%; ASM inhibitor: 0%; DT40 TDP1 CPT: -1%

How did CC(=O)NC(Cc1c[nH]c2ccccc12)C(=O)N1CCN(S(=O)(=O)c2ccccc2)CC1 (configuration not stated) do in these assays?
TGFb inhibitor: -56%; IL-1B inflam inh: 6; DT40 TDP1 no CPT: -5%; HepG2 tox: -7%; ASM inhibitor: -4%; DT40 TDP1 CPT: -5%

How did CCOC(=O)C(Cc1ccc(NC(=O)/C(=C/c2ccc(OC(C)=O)cc2)NC(C)=O)cc1)N1C(=O)c2ccccc2C1=O (configuration not stated) do in these assays?
TGFb inhibitor: 7%; IL-1B inflam inh: 0; DT40 TDP1 no CPT: inconclusive; HepG2 tox: -7%; ASM inhibitor: -2%; DT40 TDP1 CPT: inconclusive

How did COc1ccc(CCNC(=O)[C@@H](NC(=O)N2CCn3c2nc2ccccc23)C(C)C)cc1OC do in these assays?
TGFb inhibitor: -11%; IL-1B inflam inh: -13; DT40 TDP1 no CPT: inconclusive; HepG2 tox: -10%; ASM inhibitor: -1%; DT40 TDP1 CPT: inconclusive

What do the screens show for `CN1CCc2[nH]c3ccc(Cl)cc3c2C1`?
TGFb inhibitor: 8%; DT40 TDP1 no CPT: -25%; HepG2 tox: 13%; DT40 TDP1 CPT: 4%
